# Assay outcomes as filed in PubChem BioAssay.
# BL2 CD40 inh – inhibitors of CD40-induced NF-kB signaling, primary screen, BL2 cells, luciferase reporter, single point; inhibition, % at 10 µM; 83,000 compounds, 0.94% hits; CD40L-induced, 4 h;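 active = mean inhibition of at least 50% with a set share of replicates also reaching that level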;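 note: 0% = neutral control wells and 100% = IKK inhibitor VII at 50 µM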
# * marks the source's active call; other numbers are inactive results; [ ] = dose if it differs, or a comment. This excerpt belongs to a sample that is enriched for hits.
SMILES,BL2 CD40 inh
COc1cccc(C#Cc2ccc([C@@H]3[C@@H](C#N)N(C(=O)c4ccccn4)[C@H]3CO)cc2)c1,-23[25 µM]
O=C(c1ccc(F)cc1)N1C[C@@H]2N[C@H](C1)C2c1ccc(-c2ccccc2F)cc1 (some centres undefined),4[25 µM]
O=C(NCC[C@@H]1CC[C@@H](NC(=O)c2ccncc2)[C@H](CO)O1)Nc1ccc(Cl)cc1,-28[25 µM]
CNC[C@@H]1Oc2ccc(N)cc2C(=O)N(C)C[C@@H]1C,4
C[C@H](CO)N1C[C@H](C)[C@H](CN(C)Cc2ccc(-c3ccccc3)cc2)OCc2ccccc2-c2ccccc2C1=O,6
Cc1ccccc1S(=O)(=O)N(C)C[C@H]1OCc2ccccc2-c2ccccc2C(=O)N([C@@H](C)CO)C[C@@H]1C,13
CCOC(=O)c1sc2ccccc2c1OC(=O)c1ccccc1OC,64*
Cc1cccc(S(=O)(=O)N2[C@@H]3CNC[C@H]2C3c2ccc(-c3ccncc3)cc2)c1 (some centres undefined),-5
COc1cccc(C#Cc2ccc([C@@H]3[C@H]4CN(C(=O)Cc5cccnc5)CC(=O)N4[C@H]3CO)cc2)c1,4[25 µM]
COc1ccc(-n2c(C)c3c(C)nnc(C)c3c2C)cc1OC,-5
O=[N+]([O-])c1ccc(Sc2ccncn2)c([N+](=O)[O-])c1,103*
CC[n+]1c(C)sc2cc(C)ccc21,56*
C[C@@H]1CN(C)C(=O)c2cc([N+](=O)[O-])ccc2O[C@H]1CN(C)C(=O)OC(C)(C)C,26
C[C@H]1CN([C@@H](C)CO)C(=O)c2c(c3ccccc3n2C)-c2ccccc2CO[C@H]1CN(C)C(=O)Nc1cccc(C(F)(F)F)c1,55*[25 µM]
CC(C)C#Cc1ccc([C@H]2[C@@H](CO)N3C(=O)CN(C(=O)NC4CCCCC4)C[C@@H]23)cc1,-3
COc1ccc2c3c(n(C)c2c1)[C@H](CO)NCC31CN(Cc2ccc(-c3ccccn3)cc2)C1,-17[25 µM]
N#C[C@H]1[C@@H](c2ccccc2)[C@@H](CO)N1S(=O)(=O)Cc1ccccc1,2
CCC(=O)N1C[C@@H](C)[C@@H](OC)CN(C)C(=O)c2cc(NC(=O)Nc3ccc(Cl)cc3)ccc2OC[C@@H]1C,16[25 µM]
COC(=O)CCNS(=O)(=O)c1ccc2ccccc2c1,10
C[C@@H]1CN([C@H](C)CO)C(=O)c2cccc(NS(=O)(=O)c3ccc(Cl)cc3)c2O[C@@H]1CN(C)C(=O)Nc1ccc2c(c1)OCO2,-9[25 µM]
COc1ccc(NC(=O)Nc2ccc3c(c2)[C@H]2C[C@@H](CC(=O)N4CCN(C)CC4)O[C@H](CO)[C@H]2O3)cc1,3[25 µM]
C[C@H]1CN([C@@H](C)CO)C(=O)c2cccc(NC(=O)C3CCCCC3)c2O[C@@H]1CN(C)S(C)(=O)=O,-15[25 µM]
O=C(Cc1cccnc1)N1CC(=O)N2[C@H](CO)[C@@H](c3ccc(C#CC4CCCC4)cc3)[C@H]2C1,-1
COCC(=O)N1[C@H](CO)[C@@H](c2ccc(-c3ccccc3OC)cc2)C12CN(C(C)=O)C2,-2[25 µM]
COc1ccc(-c2nc(-c3ccccn3)ncc2S(C)(=O)=O)cc1,9
SMILES,BL2 CD40 inh
CN1c2ccc(-c3cccc(C#N)c3)cc2[C@@H]2[C@@H](CCN2C(=O)C2CCCCC2)[C@@H]1CO,5[25 µM]
O=C(CCC(=O)CCN1CCCCC1)CCN1CCCCC1,77*
C[C@H]1CN([C@@H](C)CO)C(=O)c2c(c3ccccc3n2C)-c2ccccc2CO[C@@H]1CN(C)S(=O)(=O)c1ccccc1,26
C[C@@H]1CN([C@H](C)CO)C(=O)c2c(c3ccccc3n2C)-c2ccccc2CO[C@H]1CN(C)C(=O)Nc1cccc(F)c1,5
CO[C@@H](CN(C)S(=O)(=O)c1ccc(Cl)cc1)[C@H](C)CN(Cc1ccccc1Cl)[C@@H](C)CO,34*
CCN1[C@@H]2Cn3c(ccc(-c4ccccc4F)c3=O)[C@H]1[C@@H](C(=O)N1CCCCC1)[C@@H]2CO,-6[25 µM]
C[C@H](CO)N1C[C@H](C)[C@H](CN(C)Cc2ccccc2C(F)(F)F)OCc2ccccc2-c2ccccc2C1=O,45[25 µM]
OCCOCCN1CCN(C2=Nc3ccccc3Sc3ccccc32)CC1,0
COCC(C)n1c(C)cc(C(=O)COc2ccc(N(C)S(=O)(=O)c3ccc(NC(C)=O)cc3)cc2)c1C (centres undefined),-7
O=C(Nc1ccccc1)c1ccc(-c2ccc([N+](=O)[O-])cc2)o1,-47
OC(COCCC12CC3CC(CC(C3)C1)C2)CN1CCCC1 (centres undefined),11
Cc1ccccc1S(=O)(=O)N[C@H]1CC[C@H](CCn2cc(Cc3ccccc3)nn2)O[C@H]1CO,6
O=S(=O)(c1cccc(F)c1)N1[C@@H]2CNC[C@H]1C2c1ccc(/C=C/c2ccccc2)cc1 (some centres undefined),-20
O=C(Nc1ncccc1O)c1cc2ccccc2o1,-9
COc1ccc(CNn2c(-c3cccc(C)c3)nc3ccccc3c2=O)cc1OC,-9
COc1cccc(S(=O)(=O)N(C)C[C@H]2OCc3ccccc3-c3c(n(C)c4ccccc34)C(=O)N([C@@H](C)CO)C[C@@H]2C)c1,59*[25 µM]
CCS(=O)(=O)N1[C@H](C#N)[C@@H](c2ccc(C#Cc3ccccc3F)cc2)[C@H]1CO,-13[25 µM]
O=C(Nc1ccccc1F)N[C@H]1C=C[C@@H](CC(=O)N2CCCCC2)O[C@@H]1CO,-1
C[C@@H]1CN(C)C(=O)c2ccccc2O[C@@H]1CN(C)S(C)(=O)=O,-1
Clc1nc(CN2CCCCC2)nc2sc3c(c12)CCCC3,55*
C[C@@H]1CN([C@H](C)CO)C(=O)c2ccccc2-c2ccccc2CO[C@@H]1CN(C)Cc1ccc(C(=O)O)cc1,-8
CCC(=O)N1[C@@H]2Cn3c(ccc(-c4ccc(F)cc4)c3=O)[C@H]1[C@@H](C(=O)N(C)C)[C@@H]2CO,2[25 µM]
N#CC1(NC(=O)COC(=O)c2ccc(Cl)nc2)CCCCC1,3
OCCN1CCN(CCCN2c3ccccc3Sc3ccc(C(F)(F)F)cc32)CC1,51*
CCCCCN1C=CC(=C2C(=O)c3ccccc3C2=O)C=C1,81*
SMILES,BL2 CD40 inh
NC1=C(Br)C(=O)c2ncccc2C1=O,70*
C[C@@H]1CN([C@H](C)CO)C(=O)c2c(c3ccccc3n2C)-c2ccccc2CO[C@@H]1CN(C)Cc1ccc(C(F)(F)F)cc1,6
CSc1nsc(SC)c1C(=O)O,4
C/C=C/c1ccc([C@H]2[C@@H](CO)N(c3nc(-c4ccccc4)cs3)[C@H]2C#N)cc1,-2[25 µM]
Cc1ccc(-c2cc(C(=O)N3CC(C)OC(C)C3)c3ccccc3n2)o1 (centres undefined),114*
COCCNC(=O)[C@H]1[C@H](CO)[C@H]2Cn3c(cccc3=O)[C@H]2N1Cc1ccccc1OC,0[25 µM]
Cc1cc(C(=O)COC(=O)Cc2ccc(Cl)cc2)c(C)n1C,-9
Cc1ccccc1C(=O)N1CCC(C(=O)Nc2nccs2)CC1,-13
